# Laboratory results as given in PubChem BioAssay.
# Unmarked numbers belong to inactive results. The rule behind the calls is not given here.
# Tested on: Aerobactin synthetase IucA (Klebsiella pneumoniae hvKP1)
# Assay: Biochemical IucA enzyme inhibition primary screen of the Spectrum library (AID 1346200);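 note: 100% = wells without compound and 0% = wells lacking enzyme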
# Settings: malachite green pyrophosphate, A620, at 8 µM, active compounds read low
row,Structure (SMILES),activity remaining [%]
1,CCCCCC(O)C1C(=O)OC(C)C(O)/C=C/C=C/C=C/C=C/C=C(\C)C(O)CC(O)CC(O)CC(O)CC(O)CC(O)CC1O (stereo not given),118
2,CCNC(=O)CC[C@H](N)C(=O)O,119
3,CC(=O)O[C@@H]1CC[C@@]2(C)C(C[C@@H](OC(C)=O)[C@@]3(C)C4=CC(=O)O[C@@H](c5ccoc5)[C@]4(C)CCC23)C1(C)C (stereo not given in full),121
4,CCOc1ccc(NC(C)=O)cc1,97.1
5,COc1ccc2c(c1OC)C(=O)O[C@H]2[C@H]1c2c(cc3c(c2OC)OCO3)CCN1C,116
6,OC[C@@H](O)C(O[C@@H]1O[C@H](CO)[C@H](O)[C@H](O)[C@H]1O)[C@H](O)[C@@H](O)CO (stereo not given in full),116
7,COc1cc(C)c(C(=O)Oc2cc(C)c(C(=O)O)c(O)c2C)c(OC)c1C,91.1
8,COc1ccc2cc3[n+](cc2c1OC)CCc1cc2c(cc1-3)OCO2,86.3
9,OC[C@H]1O[C@@H](O[C@@H]2[C@@H](CO)O[C@](O)(CO)[C@H]2O)[C@H](O)[C@@H](O)[C@H]1O,121
10,Cc1ccc(C(=O)c2ccc(CC(=O)O)n2C)cc1,120
11,CN(C)C(=N)N=C(N)N,120
12,CC(=O)O[C@H]1CC[C@]2(C)C3CC[C@@]4(C)C(CC5O[C@@]6(CCC(C)CO6)[C@@H](C)C54)C3CC[C@@H]2C1 (stereo not given in full),84.2
13,CC(CCC(=O)O)[C@H]1CCC2C3CC[C@@H]4CCCC[C@]4(C)C3CC[C@@]21C (stereo not given in full),108
14,COC(=O)Nc1nc2ccc(Sc3ccccc3)cc2[nH]1,114
15,CC(NCCc1ccc(O)cc1)C(O)c1ccc(O)cc1 (stereo not given),115
16,CC(C)(N=NC(C)(C)C(=N)N)C(=N)N,105
17,CC(=O)O[C@]1(C(C)=O)CCC2C3C=C(Cl)C4=CC(=O)CC[C@]4(C)C3CC[C@@]21C (stereo not given in full),130
18,CC(=O)Nc1ccc(S(=O)(=O)c2ccc(NC(C)=O)cc2)cc1,110
19,NC(Cc1cc(I)c(Oc2ccc(O)c(I)c2)c(I)c1)C(=O)O (stereo not given),97.1
20,CCCCC(=O)O[C@]1(C(=O)CO)CCC2C3CCC4=CC(=O)CC[C@]4(C)C3[C@@H](O)C[C@@]21C (stereo not given in full),111

row,Structure (SMILES),activity remaining [%]
1,CC(CCC(=O)O)[C@H]1CCC2C3C[C@H](O)[C@@H]4C[C@H](O)CC[C@]4(C)C3CC[C@@]21C (stereo not given in full),104
2,O=C(NC(Cc1cc(=O)[nH]c2ccccc12)C(=O)O)c1ccc(Cl)cc1 (stereo not given),106
3,COc1cc(-c2coc3cc(OCc4ccccc4)c(OC)c(O)c3c2=O)cc(O)c1OC,122
4,OCC(O)CN1CCN(c2ccccc2)CC1 (stereo not given),107
5,COc1ccc(CCN(C)CCCC(C#N)(c2ccc(OC)c(OC)c2)C(C)C)cc1OC (stereo not given),97.5
6,CC[C@]1(O)CC2CN(CCc3c([nH]c4ccccc34)[C@@](C(=O)OC)(c3cc4c(cc3OC)N(C=O)[C@H]3[C@@](O)(C(=O)OC)[C@H](OC(C)=O)[C@]5(CC)C=CCN6CC[C@]43[C@@H]65)C2)C1 (stereo not given in full),82.4
7,NC(=NCCCCCCN=C(N)/N=C(\N)Nc1ccc(Cl)cc1)/N=C(\N)Nc1ccc(Cl)cc1,95.5
8,CC1(C)CC2C1CCC1(C)OC2(C)CCC1O (stereo not given),120
9,CCC(C(=O)O)c1ccccc1 (stereo not given),123
10,CC[C@]1(O)CC2CN(CCc3c([nH]c4ccccc34)[C@@](C(=O)OC)(c3cc4c(cc3OC)N(C)[C@H]3[C@@](O)(C(=O)OC)[C@H](OC(C)=O)[C@]5(CC)C=CCN6CC[C@]43[C@@H]65)C2)C1 (stereo not given in full),126
11,CC(=O)OC[C@H]1O[C@@H](Oc2cc(OC(C)=O)c3c(=O)cc(-c4ccc(OC(C)=O)cc4)oc3c2)[C@H](OC(C)=O)[C@@H](OC(C)=O)[C@@H]1OC(C)=O,92.5
12,COc1cc(OC)c2c(c1Cl)OC1(C2=O)C(O)=CC(=O)CC1C (stereo not given),107
13,COC(=O)c1c(Cl)c(Cl)c(C(=O)OC)c(Cl)c1Cl,110
14,CC(C)(S)C(N)C(=O)O (stereo not given),128
15,COc1ccc(C2C(=O)c3ccccc3C2=O)cc1,119
16,O=C1C(=O)c2ccccc2C(O)=C1C1CCC(c2ccc(Cl)cc2)CC1 (stereo not given),101
17,CS(=O)(=O)c1ccc([C@@H](O)[C@@H](CO)NC(=O)C(Cl)Cl)cc1,124
18,O=C1[O][Bi][O]c2ccccc21,107
19,COC(=O)C[C@H]1C(C)(C)C(=O)[C@@H]2CC3=C(CC[C@]4(C)C3=CC(=O)O[C@H]4c3ccoc3)C1(C)C2=O,121
20,Cc1onc(-c2ccccc2)c1-c1ccc(S(N)(=O)=O)cc1,103
